Each structure is given as a SMILES string. Out of some 58,000 compounds screened, about 3,400 (5.9%) were called active.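 How the source made its calls: active means luminescence count or its row- and column-corrected plate score outside the 99.7% band of the plate's sample wells, on either side; inactive means the rest.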 The entries come from a sample that favours actives as a whole.

Sequence of D(1A) dopamine receptor (Homo sapiens) (P21728 whole entry, looked up): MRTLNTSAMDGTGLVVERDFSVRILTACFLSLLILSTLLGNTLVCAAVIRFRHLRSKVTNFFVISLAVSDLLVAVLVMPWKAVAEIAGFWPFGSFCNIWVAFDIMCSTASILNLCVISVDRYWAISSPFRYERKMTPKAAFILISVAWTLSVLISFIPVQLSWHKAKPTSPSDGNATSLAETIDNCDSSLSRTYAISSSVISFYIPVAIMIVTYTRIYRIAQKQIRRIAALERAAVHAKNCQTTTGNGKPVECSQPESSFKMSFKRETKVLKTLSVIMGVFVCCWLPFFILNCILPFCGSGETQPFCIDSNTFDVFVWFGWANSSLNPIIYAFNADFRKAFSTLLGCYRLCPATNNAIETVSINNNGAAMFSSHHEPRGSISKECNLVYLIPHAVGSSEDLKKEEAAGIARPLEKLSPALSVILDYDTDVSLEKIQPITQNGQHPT

This assay has as its target D(1A) dopamine receptor (Homo sapiens) (UniProt P21728). As to the kind of experiment: D1 CRE-luciferase signal change, two-sided – cell-based, HEK293 D1, dopamine EC30, D1 allosteric modulator project, primary screen (AID 641). The conditions noted are these: dopamine EC30 potentiation, at 10 µM, actives deviate in either direction.
With `COc1ccc(N2CCN(C(c3cc4ccc(C)cc4[nH]c3=O)c3nnnn3C3CCCC3)CC2)cc1` (stereo not drawn), the B-score was 0.0349 (inactive). Take `CCc1ccc2oc(=O)cc(CN3CCCCC3C)c2c1` (stereo not drawn): the B-score is 3.81 (active). Consider `COc1ccc(N2C(=O)C3CCCN3C2c2cc(OC)c(OC)cc2OC)cc1` (stereo not drawn), for which the B-score is 0.17 (inactive). Then `Cc1cccc(OCc2nnc(SCC(=O)N3CCN(C(=O)c4ccco4)CC3)n2C)c1C`, with -0.00929 (inactive); and `COc1cc(N=Cc2c(O)[nH]c3ccccc23)cc(OC)c1OC`, with -1.15 (inactive). Then `O=c1c2c(nc3n1CCCCC3)sc1c(O)cccc12`, with -6.41 (active); and `Cc1nc(Nc2ccc3c(c2)OCCO3)c2nnn(Cc3ccccc3Cl)c2n1`, with -2.58 (inactive); and `CCn1c(SCC(=O)Nc2nc3ccc(OC)cc3s2)nnc1-c1ccoc1C`, with -0.00542 (inactive). In the case of `COc1ccc(OC)c(S(=O)(=O)Nc2ccccc2F)c1`, the B-score is 0.662 (inactive). For `COc1ccc(C2CC(c3ccc(C)cc3)Nc3ncnn32)cc1` (stereo not drawn), the B-score was 0.317 (inactive).

In the case of `O=C(CSc1nnc(-c2cccs2)n1Cc1ccco1)c1ccc2c(c1)OCO2`, the B-score was -1.01 (inactive).

With `COc1ccc(CCN(C)CCN2C(=O)c3ccccc3C2=O)cc1OC`, the B-score is 0.821 (inactive). On to `Cc1nc2c(-c3ccc(F)cc3)c(C)nn2c(C)c1CCC(=O)N1CCN(c2ccccn2)CC1`, for which the B-score was -0.178 (inactive).

On to `COc1ccccc1NC(=O)CSc1nnc(Cc2cccn2C)n1-c1ccc(F)cc1`, for which the B-score was -0.801 (inactive). Then `CCOc1cc(/C=N/O)cc(Br)c1OC`, with 10.9 (active); and `Cn1nnnc1SCC(=O)N1CCN(Cc2ccccc2)CC1`, with 0.031 (inactive). For `C1=C(CCNc2ncnc3c2cnn3-c2ccccc2)CCCC1` the value was -1.37 (inactive); for `COc1ccc(-n2nc3c(c2NC(=O)Cc2cccc(C)c2)CS(=O)C3)cc1` (stereo not drawn), 0.123 (inactive). For `Cc1nnc2sc(-c3ccco3)nn12` the value was 0.854 (inactive); for `CC(C)Nc1nc(N(c2ccccc2)c2ccccc2)nc(-n2ccnc2)n1`, 0.848 (inactive). On to `CN(C)CCCNc1c2c(c(C#N)c3nc4ccccc4n13)CCC2`, for which the B-score was 0.142 (inactive). For `c1ccc(-n2ncc3c2ncn2c(CSc4nc5ccccc5s4)nnc32)cc1` the value was -0.538 (inactive); for `CCOc1ccc(C(=O)N(Cc2ccc(N(C)C)cc2)C2CCS(=O)(=O)C2)cc1` (stereo not drawn), 0.116 (inactive); for `CN(CCCC(=O)Nc1nccs1)S(=O)(=O)c1ccc(Cl)cc1`, 0.49 (inactive).

Consider `CCC1(C)Cc2c(sc3nc4n(c(=O)c23)CCCS4)CO1` (stereo not drawn), for which the B-score is 2.42 (active).

Regarding `COC(=O)c1ccc(NC(=O)CN(c2ccc(C)cc2)S(=O)(=O)c2c(C)n[nH]c2C)cc1`, the B-score is -1.32 (inactive). Then `O=C(O)Cc1ccc(NC(=O)c2cccs2)cc1`, with -1.14 (inactive). Take `Cn1c(=O)c2cn(-c3cccc4ccccc34)cc2n(C)c1=O`: the B-score is 3.56 (active).

For the compound `CCn1ncc(C2=NOC(C(=O)Nc3ccccc3C(=O)OC)C2)c1C` (stereo not drawn), the B-score is 13.2 (active). With `COc1ccc(S(=O)(=O)N2CCCCC2)cc1Br`, the B-score is -1.56 (inactive). For the compound `CCOc1cccc(NC(=O)CC#N)c1`, the B-score is -0.00988 (inactive). For `CC(c1cccnc1)N(CCN(C)C)C(=O)Nc1ccc(Cl)c(Cl)c1` (stereo not drawn) the value was -1.22 (active); for `COC(=O)C1=CN(C)C=C(C(=O)OC)C1c1ccc(Cl)cc1Cl`, 0.625 (inactive). Then `O=C1c2cccc3cccc(c23)N1CN1CCN(c2ccccn2)CC1`, with -2.84 (inactive); and `CCOC(=O)c1cnc2sccn2c1=O`, with -0.341 (inactive). Then `Cc1c(C(=O)NCC2CCCO2)sc2nc(-c3ccccc3)cn12` (stereo not drawn), with 0.33 (inactive); and `CCc1ccc(N(CC)c2ncnc3nc[nH]c23)cc1`, with -4 (inactive). For `CC12CN3CC(C)(CN(C1)C3c1ccc(Cl)cc1Cl)C2=O` (stereo not drawn), the B-score is -0.693 (inactive).

With `Cc1ccc2c(c1)N(CCCC(=O)NCc1cccnc1)C(=O)CO2`, the B-score was -0.742 (inactive). For `CC1Oc2ccccc2N(Cc2cccnc2)C1=O` (stereo not drawn) the value was 6.15 (active); for `COc1ccc(S(=O)(=O)N(CCCN2CCCC2=O)Cc2cc3c(C)ccc(C)c3[nH]c2=O)cc1`, 0.354 (inactive); for `O=C(Nc1nnc(-c2ccc(Cl)cc2)o1)c1ccccc1Br`, -0.685 (inactive). Then `CCOC(=O)N1CCN(Cc2nc3c(c(=O)n(C)c(=O)n3C)n2Cc2ccccc2)CC1`, with -0.0843 (inactive); and `COCCNc1nc(-n2nc(C)cc2C)nc2sc3c(c12)CCCC3`, with 0.116 (inactive); and `c1ccc(Nc2nc(-c3ccncc3)cs2)nc1`, with -2.02 (inactive). Then `COc1ncnc2c1N=C1CC(C)(C)CC(N)=C1S2`, with 3.41 (active); and `Cc1ccccc1C(=O)Nc1cccc(-c2nnc(SCC(=O)O)n2C)c1`, with -0.574 (inactive); and `CC(=O)Nn1cc2c(=O)n(C)c(=O)n(C)c2c1`, with 0.00279 (inactive).

Regarding `CC1(C)Cc2c(sc3nc4n(c(=N)c23)CCCCC4)CO1`, the B-score is 0.888 (inactive). For `CCOCC(=O)NCc1ccc2c(c1)cc(C)n2C` the value was 0.132 (inactive); for `CCOC(=O)C1=C(C)NC(C)=C(C(=O)OCC)C1c1ccccn1`, -0.891 (inactive). For `CCOc1ccccc1NC(=O)C1CCN(S(=O)(=O)c2c(C)nn(C)c2C)CC1` the value was -0.536 (inactive).

Consider `Cc1nnc(SCC(=O)NCc2ccccc2)s1`, for which the B-score was 0.474 (inactive).

`CCOC(=O)C1CCCN(C(=O)c2cncc(Br)c2)C1` (stereo not drawn): the B-score was 0.42 (inactive). With `CCCc1nc(N2CCN(C)CC2)c2sc(=S)n(-c3ccccc3)c2n1`, the B-score was 0.374 (inactive). Then `O=C(c1ccco1)N(Cc1nc2ccccc2c(=O)[nH]1)C1CCCC1`, with -0.0551 (inactive); and `COc1cccc(C2/C(=C(/O)c3ccncc3)C(=O)C(=O)N2CCCN(C)C)c1` (stereo not drawn), with -3.02 (active); and `CCCN1C(=O)C(NC(C)=O)c2cc(OC)ccc21` (stereo not drawn), with 0.478 (inactive). Turning to `COc1ccc(-c2cc(C(F)(F)F)n3nc(C(=O)N4CCOCC4)c(Cl)c3n2)cc1`, the B-score is -1.29 (inactive). In the case of `COc1ccc(S(=O)(=O)Nc2ccc(S(=O)(=O)N3CCCCC3)cc2)cc1OC`, the B-score is 5.58 (active). For `COC(=O)c1oc2ccc(Br)cc2c1NC(C)=O` the value was 0.0355 (inactive); for `CCOC(=O)c1cc2ccccc2nc1C`, 0.135 (inactive); for `CC(=O)NC(C)(C)C1CC=C(C)/C(=N\O)C1` (stereo not drawn), 0.674 (inactive).

Turning to `O=c1cccc(-c2ccc(Br)cc2)o1`, the B-score was 1.11 (inactive). `CCOC(=O)c1ccc(N2C(=O)CC(N3CCC(C(=O)OCC)CC3)C2=O)cc1` (stereo not drawn): the B-score was -0.257 (inactive). `CCn1cc(C(=O)N2CC=C(c3ccccc3)CC2)c(=O)c2ccc(C)nc21`: the B-score is 1.17 (inactive). Take `C=CCSc1nc2ccccc2[nH]1`: the B-score is -0.468 (inactive).

Turning to `O=C1C(C=NCC2CCCO2)=C(O)c2ccccc21` (stereo not drawn), the B-score is -0.132 (inactive).

For the compound `O=c1c2ccccc2nc(CSc2nnnn2-c2ccccc2)n1-c1ccccc1`, the B-score is 0.263 (inactive). For `CC1CCC(NC(=O)c2ccc(N3CCCC3=O)cc2)CC1` (stereo not drawn) the value was -0.328 (inactive); for `COc1ccc(NC(=O)C2CCCN(S(=O)(=O)c3cccc4cccnc34)C2)cc1` (stereo not drawn), -1.11 (inactive). Then `Cc1ccc(C(c2sc3nc(C)nn3c2O)N2CCN(c3ccc(F)cc3)CC2)cc1` (stereo not drawn), with -1.2 (inactive). Then `CCOc1ccc2[nH]c(=O)c(C(c3nnnn3CCOC)N3CCOCC3)cc2c1` (stereo not drawn), with 10.2 (active).

For the compound `Cn1c(SCc2c(F)cccc2Cl)nnc1-c1cnccn1`, the B-score is -0.043 (inactive).

In the case of `Cc1ccc(C(CC(=O)O)Nc2nc(N3CCCCC3)nc(N3CCCCC3)n2)cc1` (stereo not drawn), the B-score is -0.363 (inactive). Turning to `CCC(=NC1CC(C)(C)NC(C)(C)C1)C1=C(O)CC(C)(C)CC1=O`, the B-score is -0.239 (inactive). Then `CN(c1nc2ccccc2n2c(-c3ccco3)nnc12)S(=O)(=O)c1ccccc1`, with 1.04 (inactive).

Consider `O=C(c1cc(-c2cccc(O)c2)on1)N1CCc2ccccc2C1`, for which the B-score was -0.88 (inactive).

`Cc1ccc(C2CC(c3cccc(Br)c3)n3nc(N)nc3N2)cc1` (stereo not drawn): the B-score was 9.49 (active). For `COc1ccc2[nH]c(=O)c(CN(CC3CCCO3)C(=O)Nc3ccccc3)cc2c1` (stereo not drawn) the value was -0.175 (inactive).

For the compound `CCOC(=O)c1cc(C)sc1NC(=O)C1CCC1`, the B-score is 7.64 (active). Consider `O=C(c1cnn2ccccc12)N1CCc2ccccc21`, for which the B-score was -0.641 (inactive). Then `COc1cc2[nH]c(=S)n(Cc3ccc(C)o3)c(=O)c2cc1OC`, with 2.05 (inactive); and `CCOc1cc(-c2noc(CCC(=O)N3CCOCC3)n2)ccc1OC`, with 13.7 (active). With `CC1CCN(Cc2nc3c(c(=O)n(C)c(=O)n3C)n2CCc2ccccc2)CC1`, the B-score was 0.377 (inactive). Turning to `O=C(C1=C(O)C(=O)N(c2ncccn2)C1c1cccs1)c1ccco1` (stereo not drawn), the B-score is -0.746 (inactive).

Regarding `CCN(CC)S(=O)(=O)c1cccc(C(=O)Nc2cc(C)nn2-c2nc(C)cc(C)n2)c1`, the B-score is 0.0356 (inactive).

Take `CS(=O)(=O)N(CC(=O)N1CCOCC1)c1ccc2c3c(cccc13)CC2`: the B-score is 1.66 (inactive). Then `Cc1cccc(Cn2c(SCCO)nc3c2c(=O)n(C)c(=O)n3C)c1`, with 0.248 (inactive); and `COc1ccc(CCNC(=O)c2cc(-c3ccc4c(c3)OCO4)on2)cc1OC`, with 0.448 (inactive). For `Cc1cc(C)c2c(n1)nn1c(-n3ccnc3)cc(C)nc21` the value was 5.98 (active). In the case of `O=C(Oc1ccc(-c2nc(-c3ccccn3)no2)cc1)c1ccccc1`, the B-score was -2.61 (active).

Take `COCCN(CC(=O)Nc1ccccc1C)S(=O)(=O)c1ccc(S(=O)(=O)N2CCCC2)cc1`: the B-score was 0.0335 (inactive). As for `CCOC(=O)c1[nH]c2ccc(OC)cc2c1NC(=O)N1CCOCC1`, the B-score was 1.26 (inactive).

For the compound `COc1ccc(OC)c(NC(=O)Cn2c(=O)oc3ccccc32)c1`, the B-score is 0.945 (inactive). Turning to `Fc1ccc2[nH]c3c(N4CCSCC4)ncnc3c2c1`, the B-score is -5.42 (active). Then `CC1=CC(C)(C)N(C(=O)CSc2nccn2C)c2cc(C)ccc21`, with -0.925 (inactive); and `CCOC(=O)N1CCC(NC(=O)c2cnn3ccccc23)CC1`, with 0.314 (inactive).

The values above are taken from PubChem BioAssay AID641 (Vanderbilt High Throughput Screening Facility, 2007).
